This passage reports inhibition results from PubChem BioAssay AID720554 (ICCB-Longwood Screening Facility, Harvard Medical School, 2013).

Assay [1] is described as follows: BmaI1 acyl-homoserine lactone synthase inhibition – biochemical, fluorescence intensity, with counterscreen (AID 720554). The conditions noted are these: BmaI1 enzyme assay, measured here: counterscreen fluorescence % control, concentration not given here.
Assay [2] relates to acyl-homoserine lactone synthase BmaI1 (Burkholderia mallei ATCC 23344). Described as above. The settings on record: BmaI1 enzyme assay, stronger effect = higher value, concentration not given here.

The campaign covered roughly 12,000 compounds. About 45 (0.4%) were called active. The sample holds actives, similar compounds and a random draw of the others, so the mix is not that of the screen. Cut-off read from the data, not from the text of the source: active = inhibition mostly above about 83% (no sharp cut-off); inactive = mostly below about 52%.

Usually inhibition stands for the relative decrease from the control value, in per cent.

As to `N[C@@H](C(=O)N[C@@H]1C(=O)N2C(C(=O)O)=C(CSc3cn[nH]n3)CS[C@H]12)c1ccc(O)cc1` (tested in a mixture with another compound), the inhibition in assay [1] was 6%; in assay [2] it was 93% (active).

For `Nc1ccc(S(=O)(=O)c2ccc(N)cc2)cc1`, the values for the inhibition in assay [1] and in assay [2] were 6% and -2.5% (inactive), respectively.

`CCN(C(=O)CSc1nnc(-c2ccccc2)c(-c2ccccc2)n1)C1CCS(=O)(=O)C1` (stereo not drawn): the inhibition is -2.5% in assay [1] and 6% (inactive) in assay [2].

Take `COc1cc(C(=O)CSc2cccc[n+]2[O-])cc(OC)c1OC`: the figures for the inhibition in assay [1] and in assay [2] were 6.5% and 87% (active), respectively.

Turning to `Cc1ccc(Cl)cc1N1CCN(Cn2sc3ccccc3c2=O)CC1`, the inhibition in assay [1] was 8.5%; in assay [2] it was 77% (inactive).

As to `CS(=O)(=O)CCC1NC(=O)NC1=O` (stereo not drawn), the inhibition was 2.5% in assay [1] and 10.5% (inactive) in assay [2].

Take `FC(F)Oc1ccc(NC(=S)NNc2ccc(Cl)nn2)cc1`: the results for the inhibition in assay [1] and in assay [2] were 28% and 104% (active), respectively.

In the case of `COC(=O)C1=C(C)NC(C)=C(C(=O)OC)C1C(=O)OCC(=O)Nc1cccc2nsnc12`, the inhibition in assay [1] is -2%; in assay [2], -15% (inactive).

With `CN(C)S(=O)(=O)c1cccc(-c2nnc3n2CCCCC3)c1`, the inhibition is -2% in assay [1] and -4.5% (inactive) in assay [2].

In the case of `c1ccc(CNC2=NCCCCC2)nc1`, the inhibition is -13% in assay [1] and -8.5% (inactive) in assay [2].

Take `CN(C)C(CNC(=O)c1ccc2ncsc2c1)c1cccs1` (stereo not drawn): the results for the inhibition in assay [1] and in assay [2] were 13% and 18% (inactive), respectively.

For the compound `CNC(=O)NC(=O)C(C)N1CCc2ccccc2C1` (stereo not drawn), the inhibition in assay [1] was -2.5%; in assay [2], 2.5% (inactive).

For the compound `O=C(O)c1sc2sccc2c1Cl`, the values for the inhibition in assay [1] and in assay [2] were -1.5% and 8.5% (inactive), respectively.

As to `CCOC(=O)C1CCN(Cn2c(=S)oc3ccc(S(=O)(=O)CC)cc32)CC1`, the inhibition is -4% in assay [1] and 5% (inactive) in assay [2].

With `O=S(=O)(c1ccc2oc(=S)n(CN3CCOCC3)c2c1)N1CCOCC1`, the inhibition in assay [1] was 4%; in assay [2] it was 99.5% (active).

`Nc1nc2cc(S(=O)(=O)N3CCOCC3)ccc2o1`: the values for the inhibition in assay [1] and in assay [2] were -5.5% and 2.5% (inactive), respectively.

Turning to `CCC(=O)Nc1ccc(C(=O)CN2C(=O)NC3(CCCc4ccccc43)C2=O)cc1` (stereo not drawn), the inhibition in assay [1] was 16%; in assay [2] it was 14.5% (inactive).

Take `COC(=O)C(C)Sc1ncnc2sc(C)c(C)c12` (stereo not drawn): the inhibition in assay [1] is 7%; in assay [2] it was 13% (inactive).

Turning to `O=C(CSc1ncc(C(F)(F)F)cc1Cl)N1CCN(S(=O)(=O)c2ccccc2)CC1`, the inhibition in assay [1] is -4%; in assay [2] it was 8.5% (inactive).

As for `CC1Sc2ccc(C(=O)Oc3ccc4c(c3)OCO4)cc2NC1=O` (stereo not drawn), the inhibition is 2% in assay [1] and 35.5% (inactive) in assay [2].

In the case of `Cc1nnc(SC(C)C(N)=O)n1Cc1ccccc1` (stereo not drawn), the inhibition was -2% in assay [1] and 9.5% (inactive) in assay [2].

For the compound `Cc1ccc(-c2csc(NC(=O)C3(c4ccccc4)CC3)n2)s1`, the inhibition was 20% in assay [1] and 20% (inactive) in assay [2].

For `C[C@@H](C(=O)N1CCSC1=NCc1ccccc1)N1C(=O)C2CC=CCC2C1=O` (stereo partly drawn), the inhibition in assay [1] was 4%; in assay [2], 8.5% (inactive).

As to `Cc1cc(C(=O)CN(Cc2ccco2)S(=O)(=O)/C=C/c2ccccc2)c(C)n1C`, the inhibition in assay [1] was 0.5%; in assay [2] it was 2.5% (inactive).

As for `COc1ccc(OCC(=O)N2CC(C)CC(C)C2)cc1` (stereo not drawn), the inhibition in assay [1] is -8%; in assay [2], 7% (inactive).

Consider `CC1Cc2ccccc2N1CC(=O)NCc1ccc2c(c1)OCO2` (stereo not drawn), for which the inhibition in assay [1] was -28%; in assay [2], 48% (inactive).

In the case of `O=C(CCc1nc2ccccc2c(=O)[nH]1)Nc1ccccc1C(=O)NC1CC1`, the inhibition was 5.5% in assay [1] and 13.5% (inactive) in assay [2].

As to `CN1/C(=C2\C=NN(C)P2(=O)Nc2ccccc2)C(C)(C)c2ccccc21` (stereo not drawn), the inhibition in assay [1] is 5%; in assay [2], 14.5% (inactive).

For the compound `O=C(CCc1nc2ccccc2o1)Nc1cccc(-n2cnnn2)c1`, the inhibition is 6.5% in assay [1] and 16.5% (inactive) in assay [2].

Take `c1coc(-c2nnc(-c3ccco3)nn2)c1`: the inhibition in assay [1] is 34%; in assay [2], 0% (inactive).

For `COc1ccc(COC(=O)c2cc(O)c3ccccc3c2O)cc1F`, the inhibition in assay [1] is 19.5%; in assay [2] it was 84.5% (active).

With `O=S(=O)(NNC1=NCCCCC1)c1ccccc1`, the results for the inhibition in assay [1] and in assay [2] were 28.5% and 63.5% (inactive), respectively.

Take `COP1(=S)/C(=C2/N(C)c3ccccc3C2(C)C)C=NN1C` (stereo not drawn): the inhibition was 6% in assay [1] and 88% (active) in assay [2].

Consider `COc1ccccc1C(=O)CSc1cccc[n+]1[O-]`, for which the inhibition was 10% in assay [1] and 57% (inactive) in assay [2].

For the compound `CCOC(=O)c1c(N)sn(-c2ccccc2)c1=S`, the inhibition in assay [1] was 14.5%; in assay [2], 17% (inactive).

For `CCOc1ccc(/C=N/N2C(=O)NC(C)(CC)C2=O)c(O)c1` (stereo not drawn), the values for the inhibition in assay [1] and in assay [2] were -4.5% and 0.5% (inactive), respectively.

As to `COC(=O)c1ccc(-n2c(C)cc(C(=O)CN3C(=O)CN(C)C3=O)c2C)cc1`, the inhibition was -4.5% in assay [1] and 9% (inactive) in assay [2].

On to `Cc1ccccc1CSCc1nc(N)nc(Nc2ccccc2C)n1`, for which the inhibition in assay [1] was 4%; in assay [2], 7% (inactive).

Consider `O=C(OC(c1ccccc1)c1ccccc1)c1ccncc1`, for which the results for the inhibition in assay [1] and in assay [2] were 14% and 14% (inactive), respectively.

In the case of `CC(=O)Nc1cccc(C(=O)Nc2ccc(N3CCCCC3)cc2)c1`, the inhibition was 7% in assay [1] and 83.5% (active) in assay [2].

As to `O=C(O)c1ccc(NNC(=S)NCC2CCCO2)cc1` (stereo not drawn), the inhibition in assay [1] was -33%; in assay [2], -78.5% (inactive).

`Oc1ccc(/C=N/NC(=S)Nc2ccc(Cl)cc2Cl)c(O)c1O`: the results for the inhibition in assay [1] and in assay [2] were 15.5% and 84% (active), respectively.

For the compound `CC(=O)NCCc1ccc(-c2csc(N)n2)cc1`, the figures for the inhibition in assay [1] and in assay [2] were 41% and 24% (inactive), respectively.

`COC(=O)Cc1c(C(=O)OC)sc(N)c1C#N`: the values for the inhibition in assay [1] and in assay [2] were 0.5% and 5.5% (inactive), respectively.
